For 15 compounds, growth results are on record in PubChem BioAssay (NCI).

Compounds without any hit were thinned out: in the full panel of roughly 83,000, 20% have a hit.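 Each cell line was grown in a 96-well plate and treated with one concentration of compound for 48 hours. Values below 10 were considered active.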 Values without a mark were called inactive. Active and inactive are the calls of the source.

This experiment deals with MDA-MB-468 breast. Nature of the experiment: NCI-60 one-dose screen, 48 h (100 = growth as untreated, 0 = no growth, -100 = all killed). The note with it: 10 µM unless noted.
In the case of `COc1cc2c3c(n(CCCN4CCCC4)c(=O)c2cc1OC)-c1cc2c(cc1C3=O)OCO2`, the growth was 84.1%.
For `C/C(=N/NC(N)=S)c1ccc(C)cc1`, the growth was 23.5%.
As to `c1ccc(-c2ccc(-c3ccccc3)[nH]2)cc1`, the growth is 70.1%.
The result for `O=C(Nc1ncc(Cc2cc(C(F)(F)F)ccc2Cl)s1)c1cccs1` reads -0.706% (active); that for `Cc1ccc(NC(=O)c2cccc(CN3CCN(C)CC3)c2)cc1Oc1ccc(-c2[nH]nc3ncnc(N)c23)cc1`, 51.3%; that for `Cc1cc(O)c(C2=NN(c3ccc(S(N)(=O)=O)cc3)C(c3ccc(Cl)cc3)C2)c(C)c1Cl` (stereo not given), 43.7%.
In the case of `O=c1oc2c(C(F)(F)F)cccc2cc1-c1csc(Nc2ccc(OCCF)cc2)n1` it was 5.55% (active); in that of `Cc1nc(-n2[nH]c(=O)ccc2=O)sc1N=Nc1ccccc1`, 93.8%.
In the case of `NC(N)=N/N=C/c1ccc(Cl)cc1` it was 44%; in that of `O=C(S)CNC(=O)c1ccccc1`, 95.7%.
Consider `CC/C=C\C[C@H](O)C/C=C1/C(=O)C=C[C@@H]1C/C=C\CCCC(=O)NC`, for which the growth was -47.4% (active).
In the case of `COC(=O)c1cccc([N+](=O)[O-])c1` it was 105%; in that of `COc1ccc(Cn2cc3c(c2-c2cc(OC)c(OC)c(OC)c2)CCc2cnoc2-3)cc1`, 4.09% (active); in that of `O=C(Nc1ccc(Oc2ccc(Nc3nc4ccccc4s3)cc2)cc1)Nc1ccc(Cl)c(C(F)(F)F)c1`, 4.56% (active).
On to `COc1ccc(C(=O)c2cc3c(N)c(C(=O)Nc4cccc(Cl)c4)sc3nc2C)cc1`, for which the growth is 10.5%.
